Measured values reported in PubChem BioAssay.
For some assays here: Potency and affinity values are given separately. Calls of active or inactive are those of the source. How the calls were made is not given here.

What follows are compounds tested against Plasmodium falciparum protein kinase 6 (PK6, PF3D7_1337100) (UniProt Q8IDW1) (assay: PfPK6 kinase inhibitors, biochemical, TCAMS library (AID 1159586)). Settings: recombinant PfPK6, Kinase-Glo ATP depletion luminescence.
Plasmodium falciparum protein kinase 6 (PK6, PF3D7_1337100), sequence (Q8IDW1 1-305): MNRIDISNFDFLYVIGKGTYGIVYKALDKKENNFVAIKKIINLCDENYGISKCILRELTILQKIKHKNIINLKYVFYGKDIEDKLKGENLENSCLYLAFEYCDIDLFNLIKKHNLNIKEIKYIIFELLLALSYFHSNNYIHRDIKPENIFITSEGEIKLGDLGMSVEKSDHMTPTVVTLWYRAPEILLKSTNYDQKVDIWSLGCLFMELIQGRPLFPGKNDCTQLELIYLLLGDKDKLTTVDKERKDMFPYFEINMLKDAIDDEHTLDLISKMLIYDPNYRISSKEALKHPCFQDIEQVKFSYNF

outcome, inactive:
Cc1nnsc1C(=O)Nc1ccc(-c2ccc(-c3nc4c(C)cccc4[nH]3)s2)cc1
O=C([C@@H]1CCCCN1c1ccc([N+](=O)[O-])c2ccccc12)N1CCN(c2ncccn2)CC1
O=C(/C=C/c1ccc(Cl)c(Cl)c1)NCCCCCN1CCCN(C(=S)Nc2cccc(Cl)c2)CC1
O=C(Nc1cccc(-c2cccc(-c3nc4ccc(C(F)(F)F)cc4[nH]3)c2)c1)c1csnn1
Cc1cc(CN2C(=O)C(c3ccccc3)(c3ccccc3)N=C2N)c(C(F)(F)F)o1
COc1ccc(-c2ccc(NC(=O)c3ccccc3)cc2)cc1CN1CCCN(C)CC1
COc1ccc2nccc(N3C[C@H]4C[C@@H]3CN4CCNCc3ccc4c(n3)NC(=O)CS4)c2n1
COc1ccc2ncc(OC)c(CCN3CC[C@@H](NCc4ccc5c(n4)NC(=O)CS5)[C@H](O)C3)c2n1
Cn1cncc1C(=O)Nc1cccc(-c2ccc(-c3nc4ccc(C(F)(F)F)cc4[nH]3)cc2)c1
Cc1c(-c2cccc(CNCCc3ccc(Cl)cc3)c2)cnc(N)c1C
O=C(N[C@@H](Cc1ccccc1)C(=O)O)c1cc(-c2ccc(F)cc2)no1 (tested in a mixture with another compound)
O=C(NCCCCCN1CCC(c2c[nH]c3ccccc23)CC1)Nc1cccc(I)c1
O=C(Nc1ccc(N2CCCCC2)c(Cl)c1)c1ccco1
CC(C)C(C(=O)Nc1ccc2c(c1)OCO2)c1ccc(Cl)cc1 (stereo not given)
CC(C)c1ncc(-c2ccncc2)c(C2CCC(CNC(=O)c3ccncc3)CC2)n1 (stereo not given)
O=S(=O)(NCCN1CCCC1)c1cccc(-c2cccc(CNCc3ccc(F)cc3)c2)c1
CCCC(C)NC(=O)c1cnn(-c2ccc(C(C)(C)C)cc2)c1OCc1ccc(Br)cc1 (stereo not given)
COC(=O)c1cccc(CNCc2cccc(-c3cccc(-c4nc5ccc(F)cc5[nH]4)c3)c2)c1
CCCCCN1CCC(NS(=O)(=O)c2cccc(C(=O)Nc3cccc(C(F)(F)F)c3)c2)C1 (stereo not given)
CCNc1cc(C(=O)N[C@@H](Cc2ccccc2)[C@H](O)CNC2(CCC(C)C)CC2)cc(N2CCCCS2(=O)=O)c1
COc1cc2nc(NC3CCN(Cc4ccccc4)CC3)nc(N)c2cc1OC
CCN(CC)CCCNc1ncc2c(-c3ccc(NC(=O)Nc4cc(C(F)(F)F)ccc4F)c(F)c3)nn(C)c2n1
CN(C)CCOc1cc(NC(=O)Nc2ccc(Oc3ccccc3)cc2)ccc1I
COc1ccc(NC(=O)/C=C/c2ccc(-c3ccccc3)cc2)cc1N1CCN(C)CC1
CCc1c[nH]c2c(N3CCCS3(=O)=O)cc(C(=O)N[C@@H](Cc3ccccc3)[C@H](O)CNC(C)(C)CCCC(C)C)cc12
O[C@H]1[C@H](OCc2ccc(-c3ccccc3)cc2)CC[C@@H]1N1CCCCC1
Cc1ccc(NC(=O)c2ccc(CN3CCCN(Cc4cccc(O)c4)CC3)cc2)cc1F
CCNc1cc(C(=O)N[C@@H](Cc2ccccc2)[C@H](O)CNC2CCC(C(C)(C)C)CC2)cc(N2CCCC2=O)c1 (stereo not given in full)
OC(COCc1ccc(-c2ccccc2)cc1)CN1CCCCC1 (stereo not given)
Nc1ccc2nc(C=Cc3ccc(Cl)cc3)[nH]c2c1
CC(C)NCc1cccc(-c2ccc(NC(=O)c3ccc(F)cc3)cc2)c1
CN(CCCc1c[nH]c2ccccc12)CCC1CCC(NC(=O)/C=C/c2ccc(Cl)c(Cl)c2)CC1 (stereo not given)
Cc1c(-c2cccc(C(C)(C)NCCCN3CCCCC3)c2)cnc(N)c1C
CC(CN(C)C)C(=O)Nc1cccc(-c2cccc(-c3nc4ccccc4[nH]3)c2)c1 (stereo not given)
O=[N+]([O-])c1cccc(CNCC2CCN(Cc3ccc(Cl)c(Cl)c3)CC2)c1
NC(N)=NCCCN(Cc1ccccc1)c1ccccc1
Cc1cc(=O)c(-c2ccc(OCc3ccc(OC(F)(F)F)cc3)cc2)c(C)[nH]1
CC(C)CNCc1cccc(-c2cccc(CN(CCCN3CCN(C)CC3)C(=O)NC3CCCCC3)c2)c1
CC(C)c1ccc(S(=O)(=O)Nc2cccc(CCN3CCC(N4CCCCC4)CC3)c2)cc1
O=C1Nc2cccc3c2C1(CCCCN1CCC(c2c[nH]c4cc(C(F)(F)F)ccc24)CC1)CCC3 (stereo not given)

These compounds were tested against Protein kinase 7 (PK7), Plasmodium falciparum 3D7 (PF3D7_0213400) (UniProt Q7YTF7) (assay: inhibition of Plasmodium PK7 catalytic activity – biochemical, TCAMS antimalarial set, Kinase-Glo luminescence (AID 1159587)). Settings: recombinant PfPK7, Kinase-Glo ATP depletion luminescence.
Protein kinase 7 (PK7), Plasmodium falciparum 3D7 (PF3D7_0213400), sequence (Q7YTF7 1-343): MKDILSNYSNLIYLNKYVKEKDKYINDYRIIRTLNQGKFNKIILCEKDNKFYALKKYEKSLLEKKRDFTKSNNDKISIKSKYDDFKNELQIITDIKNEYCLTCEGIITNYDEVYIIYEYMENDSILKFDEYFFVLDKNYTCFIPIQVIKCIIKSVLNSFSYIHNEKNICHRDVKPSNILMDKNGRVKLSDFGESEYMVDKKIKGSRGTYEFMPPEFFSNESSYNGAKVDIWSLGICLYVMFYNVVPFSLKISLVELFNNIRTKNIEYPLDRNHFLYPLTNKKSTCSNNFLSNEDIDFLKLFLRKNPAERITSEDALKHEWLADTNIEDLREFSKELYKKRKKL

outcome, inactive:
Cc1nnsc1C(=O)Nc1ccc(-c2ccc(-c3nc4c(C)cccc4[nH]3)s2)cc1
O=C([C@@H]1CCCCN1c1ccc([N+](=O)[O-])c2ccccc12)N1CCN(c2ncccn2)CC1
O=C(/C=C/c1ccc(Cl)c(Cl)c1)NCCCCCN1CCCN(C(=S)Nc2cccc(Cl)c2)CC1
O=C(Nc1cccc(-c2cccc(-c3nc4ccc(C(F)(F)F)cc4[nH]3)c2)c1)c1csnn1
Cc1cc(CN2C(=O)C(c3ccccc3)(c3ccccc3)N=C2N)c(C(F)(F)F)o1
COc1ccc(-c2ccc(NC(=O)c3ccccc3)cc2)cc1CN1CCCN(C)CC1
COc1ccc2nccc(N3C[C@H]4C[C@@H]3CN4CCNCc3ccc4c(n3)NC(=O)CS4)c2n1
COc1ccc2ncc(OC)c(CCN3CC[C@@H](NCc4ccc5c(n4)NC(=O)CS5)[C@H](O)C3)c2n1
Cn1cncc1C(=O)Nc1cccc(-c2ccc(-c3nc4ccc(C(F)(F)F)cc4[nH]3)cc2)c1
Cc1c(-c2cccc(CNCCc3ccc(Cl)cc3)c2)cnc(N)c1C
O=C(N[C@@H](Cc1ccccc1)C(=O)O)c1cc(-c2ccc(F)cc2)no1 (tested in a mixture with another compound)
O=C(NCCCCCN1CCC(c2c[nH]c3ccccc23)CC1)Nc1cccc(I)c1
O=C(Nc1ccc(N2CCCCC2)c(Cl)c1)c1ccco1
CC(C)C(C(=O)Nc1ccc2c(c1)OCO2)c1ccc(Cl)cc1 (stereo not given)
CC(C)c1ncc(-c2ccncc2)c(C2CCC(CNC(=O)c3ccncc3)CC2)n1 (stereo not given)
O=S(=O)(NCCN1CCCC1)c1cccc(-c2cccc(CNCc3ccc(F)cc3)c2)c1
CCCC(C)NC(=O)c1cnn(-c2ccc(C(C)(C)C)cc2)c1OCc1ccc(Br)cc1 (stereo not given)
COC(=O)c1cccc(CNCc2cccc(-c3cccc(-c4nc5ccc(F)cc5[nH]4)c3)c2)c1
CCCCCN1CCC(NS(=O)(=O)c2cccc(C(=O)Nc3cccc(C(F)(F)F)c3)c2)C1 (stereo not given)
CCNc1cc(C(=O)N[C@@H](Cc2ccccc2)[C@H](O)CNC2(CCC(C)C)CC2)cc(N2CCCCS2(=O)=O)c1
COc1cc2nc(NC3CCN(Cc4ccccc4)CC3)nc(N)c2cc1OC
CCN(CC)CCCNc1ncc2c(-c3ccc(NC(=O)Nc4cc(C(F)(F)F)ccc4F)c(F)c3)nn(C)c2n1
CN(C)CCOc1cc(NC(=O)Nc2ccc(Oc3ccccc3)cc2)ccc1I
COc1ccc(NC(=O)/C=C/c2ccc(-c3ccccc3)cc2)cc1N1CCN(C)CC1
CCc1c[nH]c2c(N3CCCS3(=O)=O)cc(C(=O)N[C@@H](Cc3ccccc3)[C@H](O)CNC(C)(C)CCCC(C)C)cc12
O[C@H]1[C@H](OCc2ccc(-c3ccccc3)cc2)CC[C@@H]1N1CCCCC1
Cc1ccc(NC(=O)c2ccc(CN3CCCN(Cc4cccc(O)c4)CC3)cc2)cc1F
CCNc1cc(C(=O)N[C@@H](Cc2ccccc2)[C@H](O)CNC2CCC(C(C)(C)C)CC2)cc(N2CCCC2=O)c1 (stereo not given in full)
OC(COCc1ccc(-c2ccccc2)cc1)CN1CCCCC1 (stereo not given)
Nc1ccc2nc(C=Cc3ccc(Cl)cc3)[nH]c2c1
CC(C)NCc1cccc(-c2ccc(NC(=O)c3ccc(F)cc3)cc2)c1
CN(CCCc1c[nH]c2ccccc12)CCC1CCC(NC(=O)/C=C/c2ccc(Cl)c(Cl)c2)CC1 (stereo not given)
Cc1c(-c2cccc(C(C)(C)NCCCN3CCCCC3)c2)cnc(N)c1C
CC(CN(C)C)C(=O)Nc1cccc(-c2cccc(-c3nc4ccccc4[nH]3)c2)c1 (stereo not given)
O=[N+]([O-])c1cccc(CNCC2CCN(Cc3ccc(Cl)c(Cl)c3)CC2)c1
NC(N)=NCCCN(Cc1ccccc1)c1ccccc1
Cc1cc(=O)c(-c2ccc(OCc3ccc(OC(F)(F)F)cc3)cc2)c(C)[nH]1
CC(C)CNCc1cccc(-c2cccc(CN(CCCN3CCN(C)CC3)C(=O)NC3CCCCC3)c2)c1
CC(C)c1ccc(S(=O)(=O)Nc2cccc(CCN3CCC(N4CCCCC4)CC3)c2)cc1
O=C1Nc2cccc3c2C1(CCCCN1CCC(c2c[nH]c4cc(C(F)(F)F)ccc24)CC1)CCC3 (stereo not given)
